This is part of a sample that, as a whole, favours compounds with a hit. Of some 83,000 tested, about 20% had one in any assay.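 Assay: single dose, 48 h. Readout: percent growth (0 = no net growth; negative = cell death). Active: <10.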 Calls of active or inactive are those of the source.
How the values were obtained:
Assay in all cases: NCI-60 one-dose screen, 48 h (100 = growth as untreated, 0 = no growth, -100 = all killed)
Conditions in all cases: 10 µM unless noted
T-47D breast = tested on: T-47D breast
BT-549 breast = tested on: BT-549 breast
MDA-MB-435 melanoma = tested on: MDA-MB-435 melanoma
SW-620 colon = tested on: SW-620 colon
MCF7 breast = tested on: MCF7 breast
HCT-116 colon = tested on: HCT-116 colon
HCC-2998 colon = tested on: HCC-2998 colon
KM12 colon = tested on: KM12 colon

Measured: growth

NC(CSC(c1ccccc1)(c1ccccc1)c1ccc2c(c1)OCO2)C(=O)O (stereo not drawn)
inactive: T-47D breast 30.2% | BT-549 breast 22.7% | SW-620 colon 12.9% | MCF7 breast 10.3% | KM12 colon 13.1%
active: MDA-MB-435 melanoma -58% | HCT-116 colon 7.34% | HCC-2998 colon 9.26%

COc1cc(OC)cc(C2C(C#N)=C(N)Oc3c2ccc2ccc(O)cc32)c1 (stereo not drawn)
inactive: T-47D breast 58.4% | BT-549 breast 26.2% | SW-620 colon 26.1%
active: MDA-MB-435 melanoma 4.98% | MCF7 breast 7.95% | HCT-116 colon 4.25% | HCC-2998 colon 7.75% | KM12 colon 5.84%

O=C(O)CCCn1c(SCc2c(Cl)cccc2Cl)nc2ccsc2c1=O
active: MDA-MB-435 melanoma -58.4%
inactive: T-47D breast 35.5% | BT-549 breast 34.2% | SW-620 colon 15.1% | MCF7 breast 20.6% | HCT-116 colon 18.8% | HCC-2998 colon 29.6% | KM12 colon 18.3%

N#Cc1c(-c2cccc([N+](=O)[O-])c2)cc(-c2ccc(Nc3nc(Nc4ccc(F)cc4)nc(Nc4ccc(F)cc4)n3)cc2)nc1N
inactive: T-47D breast 115% | BT-549 breast 173% | MDA-MB-435 melanoma 112% | SW-620 colon 108% | MCF7 breast 291% | HCT-116 colon 108% | HCC-2998 colon 113% | KM12 colon 114%

CCN(CC)CCCC(C)Nc1ccc2cc(OC)ccc2n1 (stereo not drawn)
inactive: T-47D breast 103% | BT-549 breast 107% | MDA-MB-435 melanoma 104% | SW-620 colon 94.4% | MCF7 breast 84.2% | HCT-116 colon 102% | HCC-2998 colon 101% | KM12 colon 93.2%

COc1cccc2c(N=NC(=O)c3ccc(S(N)(=O)=O)cc3)c(O)[nH]c12
inactive: T-47D breast 92.9% | BT-549 breast 94.3% | MDA-MB-435 melanoma 100% | SW-620 colon 94.8% | MCF7 breast 91.1% | HCT-116 colon 99.4% | HCC-2998 colon 113% | KM12 colon 101%

O=C1/C(=C/c2ccc(C(F)(F)F)cc2)COc2ccc(O)cc21
active: SW-620 colon 1.98% | MCF7 breast 6.03%
inactive: T-47D breast 78% | BT-549 breast 72.8% | MDA-MB-435 melanoma 87.7% | HCT-116 colon 33.2% | HCC-2998 colon 94.1% | KM12 colon 52.2%

O=C1NC(=O)c2c1c1c3ccccc3[nH]c1c1oc3cc(Br)ccc3c21
inactive: T-47D breast 28.1% | BT-549 breast 81.3% | MDA-MB-435 melanoma 76.6% | SW-620 colon 51.5% | MCF7 breast 36.2% | HCT-116 colon 65.1% | HCC-2998 colon 99.7% | KM12 colon 64.4%

FC(F)(F)c1[nH]ncc1-c1nc2c(N3CCCCC3)cc3[nH]ncc3c2c2c1CCCC2
inactive: MDA-MB-435 melanoma 10.8% | KM12 colon 11.1%
active: T-47D breast -4.06% | BT-549 breast -52.7% | SW-620 colon 6.31% | MCF7 breast 3.33% | HCT-116 colon 3.74% | HCC-2998 colon -8.43%

COc1ccc(-c2cc(-c3cc(OC)c(OC)c(OC)c3)c(C#N)c(=O)n2CCCCCC(=O)NO)cc1
inactive: T-47D breast 71.7% | BT-549 breast 99.5% | MDA-MB-435 melanoma 98.2% | SW-620 colon 101% | MCF7 breast 89% | HCT-116 colon 88% | HCC-2998 colon 110% | KM12 colon 93.4%

COc1cc(/C=N/Nc2ccccc2F)cc(OC)c1OC
inactive: T-47D breast 67.7% | BT-549 breast 96% | MDA-MB-435 melanoma 94.3% | SW-620 colon 93.6% | MCF7 breast 78.3% | HCT-116 colon 84.5% | HCC-2998 colon 108% | KM12 colon 86.3%

Cc1cc(C(=O)Nc2cc(Nc3ncccc3-c3ncnc4nc[nH]c34)ccc2F)cc(C(F)(F)F)c1
inactive: T-47D breast 64.8% | BT-549 breast 91.3% | MDA-MB-435 melanoma 26.2% | SW-620 colon 33.9% | MCF7 breast 66.9% | HCT-116 colon 19.1% | HCC-2998 colon 30.6% | KM12 colon 49.5%

O=C(/C=C/c1ccc(Br)cc1)c1ccc(-n2cc(CN3CCN(c4cc5c(cc4F)c(=O)c(C(=O)O)cn5C4CC4)CC3)nn2)cc1
active: HCT-116 colon 7.82%
inactive: T-47D breast 80% | BT-549 breast 81.3% | MDA-MB-435 melanoma 86.6% | SW-620 colon 95.5% | MCF7 breast 64.8% | HCC-2998 colon 98.5% | KM12 colon 88.8%

CN(C)Cc1ccc(C(=O)Nc2ccc3ncnc(Nc4ccc(Oc5cccc(F)c5)c(Cl)c4)c3c2)cc1
inactive: T-47D breast 10% | BT-549 breast 80.2%
active: MDA-MB-435 melanoma -89.4% | SW-620 colon -73.1% | MCF7 breast -62.1% | HCT-116 colon -39.7% | HCC-2998 colon -65.3% | KM12 colon -5.02%

CCOC(=O)C1CCN(c2ccc(N3C[C@@H](CNCc4ccc(C(=N)N)cc4)OC3=O)cc2)CC1
inactive: T-47D breast 96.2% | BT-549 breast 94.4% | MDA-MB-435 melanoma 104% | SW-620 colon 97.1% | MCF7 breast 97.2% | HCT-116 colon 98.9% | HCC-2998 colon 108% | KM12 colon 98.7%

COc1ccc2nc3cc(Cl)ccc3c(NCCN)c2c1
active: T-47D breast -72.3% | BT-549 breast -45.7% | MDA-MB-435 melanoma -90.2% | SW-620 colon -68.9% | MCF7 breast -70.2% | HCT-116 colon -73.2% | HCC-2998 colon -73.2% | KM12 colon -64%

CCN(CC)S(=O)(=O)c1ccc(S(=O)(=O)N2CCC[C@@H](C(=O)N3CCN(C(=O)OC(C)(C)C)CC3)C2)cc1
inactive: T-47D breast 44.5% | BT-549 breast 61.5% | MDA-MB-435 melanoma 60.6% | SW-620 colon 80.4% | MCF7 breast 49.3% | HCT-116 colon 54.1% | HCC-2998 colon 89.6% | KM12 colon 76.9%

CCOC(=O)c1c2c(n3c1NCC3)-c1ccccc1C2=O
inactive: T-47D breast 97.7% | BT-549 breast 86.9% | MDA-MB-435 melanoma 90.8% | SW-620 colon 91.8% | MCF7 breast 90.6% | HCT-116 colon 103% | HCC-2998 colon 91.4% | KM12 colon 103%

O=C(CSc1nc2ccc([N+](=O)[O-])cc2[nH]1)Nc1cccc([N+](=O)[O-])c1
inactive: T-47D breast 16.2% | BT-549 breast 59% | MDA-MB-435 melanoma 43.8% | SW-620 colon 73.8% | MCF7 breast 52.8% | HCT-116 colon 33.6% | HCC-2998 colon 62.9% | KM12 colon 57.4%

CN1CCN(c2ccc(NC(=O)c3cncnc3Nc3ccc4c(ccn4Cc4cccc(F)c4)c3)cc2)CC1
inactive: T-47D breast 48.8% | BT-549 breast 85.6% | MCF7 breast 12.8% | HCT-116 colon 13.1% | HCC-2998 colon 61.6% | KM12 colon 46.7%
active: MDA-MB-435 melanoma -79.7% | SW-620 colon 5.18%

CN(C)c1ccc(/C=C/C(=O)c2ccccc2)cc1
inactive: T-47D breast 68.5% | BT-549 breast 81.3% | MDA-MB-435 melanoma 28.6% | SW-620 colon 63.5% | MCF7 breast 44.7% | HCT-116 colon 67.5% | HCC-2998 colon 97.5% | KM12 colon 51.4%

CCn1cc(C(=O)N/N=C/c2ccc(Br)cc2)c(=O)c2cc(F)c(N3CCNC(C)C3)c(F)c21 (stereo not drawn)
inactive: T-47D breast 64.1% | BT-549 breast 91.7% | MDA-MB-435 melanoma 16.7% | HCT-116 colon 67.7% | HCC-2998 colon 25.9% | KM12 colon 47.9%
active: SW-620 colon -74.1% | MCF7 breast -77.3%

COc1ccc(-c2cn(-c3ccc(Cl)cc3)c(SCC(=O)c3ccc([N+](=O)[O-])cc3)n2)cc1
inactive: T-47D breast 83.4% | BT-549 breast 89.7% | MDA-MB-435 melanoma 79.5% | SW-620 colon 86.1% | MCF7 breast 82.4% | HCT-116 colon 74.6% | HCC-2998 colon 103% | KM12 colon 94.8%

Cc1cc(F)ccc1S(=O)(=O)Nc1cc(-c2c(O)ccc3ccccc23)c(O)c2ccccc12
active: T-47D breast 7.54% | HCT-116 colon 5.49% | HCC-2998 colon -3.54% | KM12 colon 3.55%
inactive: BT-549 breast 30.1% | MDA-MB-435 melanoma 28% | SW-620 colon 25.8% | MCF7 breast 30.1%

N#CCC1=NC(c2cccs2)=Nc2ccccc2S1
inactive: T-47D breast 69.7% | BT-549 breast 86.6% | MDA-MB-435 melanoma 105% | SW-620 colon 97.8% | MCF7 breast 96.8% | HCT-116 colon 80.8% | HCC-2998 colon 92.5% | KM12 colon 94.9%

CCN(CC)c1ccc(/C=N\NC(=O)c2cccc(Nc3ccnc(C(F)(F)F)c3)c2)c(O)c1
inactive: T-47D breast 15.1% | BT-549 breast 28.8% | MDA-MB-435 melanoma 15.4% | SW-620 colon 35.4% | MCF7 breast 16.1% | HCT-116 colon 26.5% | HCC-2998 colon 60.1% | KM12 colon 23%

CCN1C(=O)N(CC)C2C1NN=c1s/c(=C\c3cc4ccccc4[nH]3)c(=O)n12 (stereo not drawn)
inactive: BT-549 breast 12.2% | SW-620 colon 19.8% | HCC-2998 colon 10.3% | KM12 colon 10.3%
active: T-47D breast 2.04% | MDA-MB-435 melanoma -9.5% | MCF7 breast 3.88% | HCT-116 colon 9.85%

Nc1c(C(=O)Nc2ccncc2)sc2nc3c(cc12)CCCCC3
inactive: T-47D breast 25.7% | BT-549 breast 50.4% | MDA-MB-435 melanoma 67% | SW-620 colon 105% | MCF7 breast 58.5% | HCT-116 colon 66.4% | HCC-2998 colon 85.3% | KM12 colon 75.6%

O=C(CSc1nnc2sc(Nc3cccc(Cl)c3)nn12)c1ccc(F)cc1
inactive: T-47D breast 76.4% | BT-549 breast 97.8% | MDA-MB-435 melanoma 100% | SW-620 colon 99% | MCF7 breast 90.4% | HCT-116 colon 85.8% | HCC-2998 colon 103% | KM12 colon 95.8%

CN1CCN(Cc2ccc(NC(=O)c3cncc(C#Cc4cncc5ncccc45)c3)cc2C(F)(F)F)CC1
active: SW-620 colon -26.7% | HCT-116 colon -58.3%
inactive: T-47D breast 60.9% | BT-549 breast 38.6% | MDA-MB-435 melanoma 10.6% | MCF7 breast 13.7% | HCC-2998 colon 13.9% | KM12 colon 10.7%

CC[C@H](C)[C@H](NC(=O)[C@H](CCCNC(=N)N)NC(=O)[C@H](Cc1c[nH]c2ccccc12)NC(=O)[C@@H](NC(=O)[C@H](CCCCN)NC(=O)[C@H](CCCCN)NC(=O)[C@@H](NC(=O)[C@@H](NC(=O)[C@@H](NC(=O)[C@H](CCCCN)NC(=O)[C@H](Cc1ccccc1)NC(=O)[C@H](CCCCN)NC(=O)[C@H](CCCCN)NC(=O)[C@H](Cc1ccccc1)NC(=O)[C@@H](NC(=O)[C@@H](N)CCCCN)[C@@H](C)CC)[C@@H](C)O)[C@@H](C)CC)[C@@H](C)CC)C(C)C)C(=O)N[C@@H](Cc1ccccc1)C(=O)NCC(=O)N[C@@H](CCCNC(=N)N)C(=O)N[C@@H](Cc1ccccc1)C(N)=O
active: T-47D breast -30.1% | MDA-MB-435 melanoma -17% | SW-620 colon -14.9% | MCF7 breast -17% | HCT-116 colon -3.28% | KM12 colon -25.6%
inactive: BT-549 breast 32.5% | HCC-2998 colon 10.6%

Source: PubChem BioAssay (NCI)
